From PubChem
Most compounds without a hit are left out; they make up all but 3.7% or so of the library.
tim23-1 inh – growth inhibitors of tim23-1 mutant yeast. AID 463212. inhibition, % at 20 µM. S. cerevisiae tim23-1 growth, BacTiter-Glo luminescence, 24 h. hit rate 1.3% among 330,000;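 active = growth inhibition of the mutant yeast at or above 50%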;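 note: temperature-sensitive mutant grown at 25 °C; plate controls were DMSO-treated mutant yeast for no effect and medium wells lacking yeast for full effect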
tim10-1 inh – tim10-1 yeast growth inhibition. hit rate 2.2% among 330,000. inhibition, % at 20 µM. S. cerevisiae tim10-1 ts strain growth, BacTiter-Glo, 24 h;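 active = inhibition of at least 40%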;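 note: mutant grown at 25 °C; 0% = DMSO wells with yeast and 100% = wells holding no yeast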
PfHsp90 yeast 2 – inhibits growth of yeast expressing Plasmodium falciparum Hsp90; S. cerevisiae expressing PfHsp90, BacTiter-Glo ATP, 48 h; yeast lacking PDR1 and PDR3 efflux regulators; hit rate 0.32% among 310,000; AID 504621; inhibition, % at 9.4 µM;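 active = every replicate shows inhibition above about 80%, whatever the replicate mean, limit read from the data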;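 note: 0% = DMSO neutral controls and 100% = 20 µM radicicol positive controls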
TIM10 inh – growth inhibitors of TIM10 yeast strain. S. cerevisiae TIM10 strain growth, BacTiter-Glo luminescence, 24 h. inhibition, % at 10 µM. hit rate 1.4% among 330,000. AID 463195;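 active = inhibition of 40% or more at the single tested concentration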;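 note: wild-type TIM10 isogenic control strain grown at permissive 25 °C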
NLRP3 yeast inh – blocks the NALP3 inflammasome reconstituted in yeast; Yeast reconstituted NLRP3/ASC/caspase-1, beta-gal luminescence, 24 h; inhibition, % at 10 µM; hit rate 0.39% among 330,000; AID 2825;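 active = inhibition of 50% or more; inactive = inhibition below 50%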;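 note: plate controls were induced DMSO wells for no effect and uninduced yeast grown without galactose for full effect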
tim23-1 confirm – tim23-1 yeast growth inhibition, confirmed; shares compounds with tim23-1 inh; hit rate 83% among 4,400; S. cerevisiae tim23-1 growth, BacTiter-Glo luminescence, 24 h; AID 463218; inhibition, % at 20 µM;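 active = inhibition above about 39% in either of two replicate wells at 20 µM, limit read from the data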;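 note: temperature-sensitive tim23-1 mutant grown at 25 °C; 0% = DMSO wells with yeast and 100% = medium wells without yeast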
Numbers without * were called inactive; . = no result given.

SMILES | tim23-1 inh | tim10-1 inh | PfHsp90 yeast 2 | TIM10 inh | NLRP3 yeast inh | tim23-1 confirm
COc1ccccc1/C=N/NC(=O)NC12CC3CC(CC(C3)C1)C2 | 48 | 24 | -3 | 27 | 10 | .
O=c1cc(-c2ccccc2F)nc(-c2ccccc2F)o1 | 19 | 14 | 16 | 14 | -15 | .
COc1cc(/C=N/O)cc(Br)c1OC | 8 | 8 | 7 | -24 | 8 | .
CCCCN1Cc2ccccc2Oc2cc(Br)ccc2S1(=O)=O | 51* | 22 | -15 | -8 | . | 23
Cc1ccc(S(=O)(=O)NCC(=O)OCCOc2cccc(Cl)c2)cc1 | 51* | 37 | -18 | 15 | 2 | 44*
Clc1cc2cccnc2c2ncccc12 | 65* | 9 | 3 | 14 | 21 | 39
CCOc1ccc(NS(=O)(=O)c2ccc(-c3cnc(C4CC4)o3)cc2)cc1 | 51* | 29 | 12 | -10 | 28 | 44*
COc1ccc(S(=O)(=O)N2CCN(Cc3cccc(Cl)c3)CC2)cc1 | 51* | 26 | 16 | 26 | 24 | 53*
COc1ccc(-n2nc(C(=O)NCC(=O)N3CCN(c4cccc(Cl)c4)CC3)c3ccccc3c2=O)c(OC)c1 | 19 | 20 | -5 | -1 | 13 | .
C[C@H](CO)N1C[C@H](C)[C@@H](CN(C)C(=O)Nc2ccc3c(c2)OCO3)Oc2ccc(NS(=O)(=O)c3cn(C)cn3)cc2C1=O | 14 | 11 | -1 | -3 | 13 | .
O=C1C=C(c2ccc3cc[nH]c3c2)C[C@@H](c2ccc3c(c2)OCO3)C1 | 55* | 21 | -31 | 23 | 23 | 47*
O=C(Nc1cccc(F)c1)N1CC=C(c2ccc(Cl)cc2)CC1 | 59* | 37 | 10 | 37 | 17 | 72*
CC1CCCc2sc3nc(NCc4ccco4)n4ncnc4c3c21 (stereo not drawn) | 50* | 33 | -13 | 18 | 24 | 49*
COc1ccc(Cl)cc1NC(=O)CSc1nnc(COc2ccccc2)n1N | -3 | 18 | -13 | -1 | -7 | .
CS(=O)(=O)N(CC(=O)N1CCc2ccccc2C1)c1ccc2c(c1)OCO2 | 19 | 15 | . | 7 | 1 | .
Cc1cc(C)c2oc(-c3cccc(N)c3)nc2c1 | 64* | 14 | -53 | -25 | 19 | 60*
CCOC(=O)C(Cc1ccccc1)NC(=O)CCc1c(C)nc2ncnn2c1C (stereo not drawn) | 1 | 14 | 18 | -2 | -8 | .
CCOC(=O)/C(=C/c1ccc(OC(=O)c2ccncc2)cc1)C(C)=O | 53* | 20 | -67 | 27 | 20 | 70*
Nc1ccc(-c2ncc(-c3ccccc3)o2)cc1 | 51* | 25 | 6 | 15 | 25 | 39
Cc1ccc(N2CCN(C(=O)c3nn(C)c4c3CS(=O)(=O)c3ccccc3-4)CC2)c(C)c1 | 35 | 18 | -7 | 13 | 27 | .
O=C(CC(=O)c1ccccc1O)c1ccc(F)cc1 | 61* | 20 | . | 35 | 19 | 57*
Cc1ccc(Nc2nc(-c3sc(N)nc3C)cs2)cc1 | 65* | 33 | -5 | 33 | 20 | 63*
N/C(=N\OC(=O)c1ccc(Cl)c([N+](=O)[O-])c1)c1ccccn1 | 14 | 29 | 2 | -12 | 10 | .
COc1cc(NC(=O)c2cc3sccc3n2C)cc(OC)c1 | 53* | 32 | . | 31 | 29 | 43*
O=C(CSC(=S)N1CCCC1)Nc1cc2c(cc1Br)OCCO2 | 9 | 7 | 4 | 5 | 24 | .
SMILES | tim23-1 inh | tim10-1 inh | PfHsp90 yeast 2 | TIM10 inh | NLRP3 yeast inh | tim23-1 confirm
COC(=O)c1cc2ccccc2c(-c2c(O)ccc3ccccc23)c1O | 69* | -4 | -59 | 34 | 9 | -30
NC(=O)Cn1nnc(-c2ccc(CN3CCCCC3)cc2)n1 | -14 | 2 | 5 | -2 | 19 | .
COc1ccc(C2CC(c3ccccc3)=NN2c2ccc(N)cc2)cc1 (stereo not drawn) | 51* | 28 | -12 | 27 | 22 | 41*
CC(=O)/C(N=Nc1cccc(C(F)(F)F)c1)=C(\C)O | 9 | 9 | -5 | -10 | -10 | .
CC(=O)Nc1ccc(Sc2ncnc3scc(-c4ccccc4)c23)cc1 | 29 | 28 | 1 | 35 | 32 | .
Cc1ccccc1NC(=S)N(Cc1cccs1)C1CCCCC1 | 51* | 34 | -11 | 28 | 8 | 39*
Clc1ccc(Cc2nnc(-c3ccccc3Br)o2)cc1 | 4 | 13 | -5 | -9 | 34 | .
COC(=O)C1=C(Nc2ccccc2NS(=O)(=O)c2ccc(C(F)(F)F)cc2Cl)CSC1 | 54* | 38 | -7 | 34 | 16 | 52*
Cc1cc(C)c2sc(C)[n+](CCCS(=O)(=O)[O-])c2c1 | 4 | -1 | 16 | -5 | -13 | .
CSc1ccccc1C(=O)Nc1nc2ccccc2[nH]1 | 4 | 13 | 9 | 2 | 15 | .
CC(NC(=O)C1CCN(S(=O)(=O)c2ccc3c(c2)NC(=O)CO3)CC1)c1ccccc1 (stereo not drawn) | 2 | -5 | -1 | -3 | 7 | .
CN(C)CCCOc1cccc(Oc2ccccc2)c1 | 4 | -1 | -27 | 3 | 10 | .
Cc1cccc(C(=O)NC(=S)Nc2ccc(S(=O)(=O)N3CCCCC3)cc2)c1 | 23 | 17 | -20 | 0 | 28 | .
COc1cc(CC(=O)Nc2nc(-c3ccccc3)c(C(C)=O)s2)cc(OC)c1OC | 7 | 2 | -39 | 17 | 21 | .
O=C(CS(=O)(=O)c1ccccc1)Nc1nc(-c2ccc(F)cc2)cs1 | 57* | 27 | -20 | 39 | -24 | 49*
CN(CC1CCOCC1)C(=O)CC1C(=O)NCCN1CC(c1ccccc1)c1ccccc1 (stereo not drawn) | 7 | 2 | 4 | 7 | 8 | .
Oc1c(Br)cc(Br)c(/C=N/n2c(-c3ccccc3)n[nH]c2=S)c1Br | 56* | 29 | 119* | 21 | 20 | 51*
Cc1cc(C)cc(OCC(=O)OCC(=O)N2CCc3ccccc32)c1 | 22 | 17 | 13 | 7 | 0 | .
N/C(=N\OC(=O)CCC1CCCC1)c1cccnc1 | 23 | 38 | 11 | 9 | 2 | .
O=C(CN1C(=O)c2ccccc2S1(=O)=O)c1ccc(Cl)cc1Cl | 51* | 32 | . | 8 | 10 | 24
CC1(C)CC(n2c(NCCO)nc3c(c2=O)C2(CCCC2)Cc2ccccc2-3)CCO1 (stereo not drawn) | 52* | 21 | -9 | 36 | -5 | 49*
